Only some compounds are listed: those with a hit (about 8.1% of all), similar ones and a draw of the others.
ClpP mod = qHTS Assay for Activators of ClpP | purified B. subtilis ClpP, FRET peptide cleavage, 20 min | Potency, µM (doses to about 57.5 µM), inactives show at the top dose activity change, negative = active | 340,000 tested, 1.9% active | ATP-dependent Clp protease proteolytic subunit (Bacillus subtilis (strain 168)), P80244 | AID 651965, 2013; active = well fitted falling curve with a large enough effect; inconclusive = small, poorly fitted or top-dose-only effect; inactive = no such curve, though single readings can be large or run the other way; note: the source files actives as falling curves though it sought activators and does not explain the sign; nearly all actives have a fitted effect of over 65% in size
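Purified B. subtilis ClpP, 10 microg/mL final in Tris/HCl pH8 with KCl, BSA, glycerol and Tween-20, cleaved an Abz/nitrotyrosine-quenched decapeptide. Fluorescence (ex 320, em 430) was read at 0 and 20 min at room temperature. Delta was normalized to 5.8 microM ADEP and DMSO/no-enzyme controls.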
Epigenetic reg = derepresses silenced GFP reporter in murine cells; murine LDR cells, GFP reporter derepression, 30 h; Potency, µM (series often up to 53.9 µM), for the others: top-dose GFP activation, most hits filed as activators; 280,000 tested, 0.2% active; note: % of control where 0% means no effect; nearly all actives have a fitted effect of over 60% in size
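Murine LDR cells bearing a silenced CMV-driven GFP reporter were exposed to compound for 30 h at 37 C. After PBS washes, GFP-positive cells (20-120 um objects) counted by laser-scanning microplate cytometry.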
RORgamma inh = blocks mouse ROR gamma transcriptional activity; P51450; Drosophila S2 Gal4-RORgamma UAS-luciferase reporter, 20 h; Potency, µM (highest dose often 53.6 µM), inactives show at the top dose activity change, negative = inhibition, actives largely listed as inhibitors; 310,000 tested, 5.4% active; AID 2551; note: % is set by controls: 0 for no effect and ±100 for the full control effect; nearly all actives have a fitted effect of over 60% in size
Target sequence (P51450 whole entry, looked up, the tested form may be a part): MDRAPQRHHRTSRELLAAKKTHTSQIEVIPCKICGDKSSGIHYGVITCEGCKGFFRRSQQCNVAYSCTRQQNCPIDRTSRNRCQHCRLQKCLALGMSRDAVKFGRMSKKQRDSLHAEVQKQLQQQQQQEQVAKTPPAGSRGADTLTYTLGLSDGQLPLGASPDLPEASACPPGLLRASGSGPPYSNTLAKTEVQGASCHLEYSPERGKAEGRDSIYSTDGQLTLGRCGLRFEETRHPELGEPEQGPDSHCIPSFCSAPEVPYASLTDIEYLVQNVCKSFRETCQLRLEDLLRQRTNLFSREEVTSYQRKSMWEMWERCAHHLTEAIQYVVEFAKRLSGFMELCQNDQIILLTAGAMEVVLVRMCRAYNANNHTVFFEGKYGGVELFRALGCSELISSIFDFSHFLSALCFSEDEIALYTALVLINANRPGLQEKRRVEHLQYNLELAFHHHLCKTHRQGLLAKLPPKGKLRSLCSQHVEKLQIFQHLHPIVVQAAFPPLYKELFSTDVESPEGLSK
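A Gal4/UAS one-hybrid system in insect cells: metallothionein-promoter Gal4–ROR gamma fusion plus Photinus luciferase reporter. Copper sulfate 700 uM final, 20 hr ambient incubation, luminescent detection after 10 min with reagent.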
VP16 counter = Gal4-VP16 reporter inhibition counter-screen; Potency, µM (highest dose often 53.6 µM), for the others: top-dose activity, negative = inhibition, hits mostly inhibitors; AID 2546; 310,000 tested, 3.5% active; Drosophila S2 Gal4-VP16 UAS-luciferase, luminescence, 20 h;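 note: Gal4-VP16 expression switched on by copper sulfate through the metallothionein promoter; % is set by controls: 0 for no effect and ±100 for the full control effect; nearly all actives have a fitted effect of over 50% in size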
Sfp inh = Sfp phosphopantetheinyl transferase inhibition | Q9F4F7 | Biochemical Sfp PPTase activity, qHTS | Potency, µM, without a hit: largest response in the series, negative = inhibition, actives largely listed as inhibitors | 310,000 tested, 3.5% active;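 note: the enzyme is Sfp with the accession as filed and its product quenches rhodamine fluorescence; 0% = enzyme reaction without inhibitor and -100% = no enzyme wells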
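Fluorescence-quenching assay with 15 nM Sfp, 5 uM rhodamine-CoA and 12.5 uM BHQ-2-labelled ybbR peptide in pH 7.6 Hepes/MgCl2 buffer. Enzyme was pre-incubated with compound for 15 min at room temperature. Rate was taken from the 30-min fluorescence change (525/598 nm).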
PINK1 expr mod = changes PINK1 expression; PINK1 immunofluorescence, high-content cytometry, 24 h; Potency, µM (doses to about 76.6 µM), inactives show at the highest dose activation (PINK1 increase), usual class: activators; 410,000 tested, 0.2% active; AID 624263; active = well fitted activation curve with a large enough effect; inconclusive = small, poorly fitted or top-dose-only effect; cell line not stated here; note: % of control where 0% means no effect; nearly all actives have a fitted effect of over 65% in size
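Cells are seeded, rested 12 hours, then given compound at five concentrations or DMSO for 24 hours. After fixation, blocking and antibody staining, PINK1 amount and mitochondrial localization are scored; CCCP serves as control.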
* = called active by the depositor; ? = inconclusive; / = not tested or not shown; [ ] = remark or other dose. Unless noted, calls come from the whole dose curve; as a rule, active = well fitted curve in the direction sought with a large enough effect; inconclusive = small, poorly fitted or top-dose-only effect, or another doubt; inactive = no such curve, though single readings can be large; an effect the other way counts as inactive or inconclusive. Potency is the fitted concentration of half-maximal effect.

SMILES	ClpP mod	Epigenetic reg	RORgamma inh	VP16 counter	Sfp inh	PINK1 expr mod
CCCS(=O)(=O)c1cnc(C2COc3ccccc3O2)nc1N (stereo unspecified)	-3%	/	0.63µM*	1.3µM*	7%	0%
CCOC(=O)c1[nH]c2ccc(OC)cc2c1NC(=O)CN1CCc2ccccc2C1	16µM*	-2%	17%	2%	3%	-1%
CCCn1c(=O)c2sccc2n2c(CCCC(=O)N3CCN(c4ccc(OC)cc4)CC3)nnc12	-5%	-3%	/	/	/	-1%
COc1ccc(Cc2noc(CN(C)Cc3ccc(-n4cccn4)cc3)n2)cc1OC	1%	0%	25%	-3%	9%	0%
O=C1OCc2cc(NC(=O)C3CCCO3)ccc21 (stereo unspecified)	-6%	0%	-5%	-11%	11%	-10%[38.3 µM]
O=C(Oc1ccc(C(=S)N2CCOCC2)cc1)c1cccc(Cl)c1	1%	/	-21%	-20%	40µM*	-1%
FC(F)(F)c1nnc(-c2ccccc2)nc1Sc1ccc(Cl)cc1	1%	-1%	6.3µM*	?	?	1%
CCCCN(C)C1=CC2=CC(=C(C#N)C#N)CCC2CC1 (stereo unspecified)	/	?	34%	6%	-11%	13µM*
S=C(Nc1cccc2ccccc12)NN1CCOCC1	?	0%	11µM*	?	-17%	1%
O=C(O)c1cc(S(=O)(=O)Nc2ccc3oc(=O)sc3c2)ccc1O	64%	-2%	-2%	-3%	40µM*	-4%
C[C@@H]1CN(Cc2ccc3c(c2)CN(C(=O)CCc2nc4ccc(F)cc4[nH]2)CCO3)C[C@H](C)O1	/	/	/	/	/	0%
O=C1C(SC(F)(F)C(F)F)=C(C(F)(F)F)OC2C3C=CC(C3)C12 (stereo unspecified)	16µM*	0%	?	9%	9%	1%
CCc1ccc(NC(=O)c2nc(S(=O)(=O)Cc3ccccc3)ncc2Cl)cc1	/	/	0.28µM*	3.2µM*	-26%	/
COC(=O)c1ccc(NC(=S)NNC(=O)CC(C)C)cc1	1%	0%	-24%	?	45µM*	1%
C/C(=N/Nc1nc(-c2ccccc2)cc(-c2ccc(F)cc2)n1)c1cccc(N)c1	-6%	0%	11µM*	14µM*	-9%	0%
c1ccc(Nc2nc(NCC3CCCO3)c3ccccc3n2)cc1 (stereo unspecified)	/	0%	-19%	?	?	8%
COc1ccc(NC(=O)C2CCN(C(=O)c3sc4nc[nH]c(=O)c4c3C)CC2)c(OC)c1	-3%	1%	/	/	/	2%
Cc1ccc2oc(-c3ccc(C)c(NC(=O)COc4ccc(Cl)cc4C)c3)nc2c1	?	/	/	/	/	3%
Cc1cc(C)cc(OCC(=O)Nc2cccc(-c3nnc(-c4ccco4)o3)c2)c1	32µM*	-2%	-15%	15%[0.365 µM]	?	-4%[38.3 µM]
Cc1ccc(-c2cc(C(=O)OCC(=O)N(C)C3CCS(=O)(=O)C3)c3ccccc3n2)c(C)c1 (stereo unspecified)	-1%	0%	-10%	-13%	3%	4%
S=c1[nH]nc(-c2ccco2)n1/N=C/C=C/c1ccccc1	5%	-1%	2.5µM*	?	-15%	1%
CN(C)c1ccc(/C=C/N2C=CCc3c2ccc2ccccc32)cc1	-7%	/	/	/	/	/
Cc1cc(-c2ccnc(-n3ncc(C(=O)N(C)Cc4nccs4)c3C)n2)c(C)s1	/	/	/	/	/	4%
Cc1ccc2c(c1)sc1nc(=O)n(-c3ccccc3)c(=O)n12	/	-1%	9%	29%	-15%	2%
CC(Sc1n[nH]c(=O)[nH]c1=O)C(=O)OCc1ccccc1 (stereo unspecified)	0%	0%	5%	-7%	79µM*	-1%
CC(C)OC(=O)c1cc(-c2ccc(C=O)o2)ccc1Cl	-5%	-1%	-3%	-8%	-11%	-1%
Clc1cccc(CNc2ncnc3nc[nH]c23)c1	3%	/	/	/	/	1%
COc1ccc(/C(C)=N/NC(=O)c2ccc(CSc3cccc4cccnc34)cc2)cc1OC	22µM*	-1%	16µM*	20%	9%	5%[38.3 µM]
CCOc1ccc(N2C(=O)N(Cc3ccc(C)cc3C)c3ccccc3S2(=O)=O)cc1	1%	0%	/	/	/	2%
C=CCOc1c(Br)cc(CNn2cn[nH]c2=S)cc1OC	/	1%	10µM*	-2%	-10%	-2%
